About 83,000 compounds went through this panel and 20% of them were active in at least one assay; those are over-represented in the sample as a whole.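 Values shown are percent growth following 48 h exposure of cells in 96-well plates to a single concentration of compound; below 10 was considered active.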 Values without a mark were called inactive. Activity calls are given as the source filed them.

The test deals with MDA-MB-468 breast. Kind of test: NCI-60 one-dose screen, 48 h (100 = growth as untreated, 0 = no growth, -100 = all killed). The following applies: 10 µM unless noted. The procedure: Growth inhibition of the MDA-MB-468 human Breast tumor cell line is measured as a screen for anti-cancer activity. Cells are grown in 96 well plates and exposed to the test compound for 48 hours. Compounds are tested at a single concentration, which is 10^-5 M for most compounds. The reported endpoint is percent growth (GI% or GIPRCNT), where numbers from 0 - 100% represent growth inhibition, and numbers from -100% - 0 represent cell death. For example, a value of 40 represents 60% growth inhibition. A value of 0 means no net growth occurred over the course of the experiment. A value of -40 indicates 40% of cells at the beginning of the experiment died by the end of the experiment. A value of -100 means all cells are dead at the end of the experiment.
NCI-60 Human Tumor Cell Lines Screen was performed using the standard one-dose NCI protocol, which is described in more detail at https://dtp.cancer.gov/discovery_development/nci-60/default.htm.
Compounds with GIPRCNT values below 10 were considered active. Activity score was based on GIPRCNT using the following formula: […]
Score is 0 for GIPRCNT values of 100 or above, 50 for GIPRCNT values of 0, and 100 for GIPRCNT values of -100.
With `Cn1cc(-c2cc3nc(-c4cn(C)c5ncc(Br)cc45)cc(N)n3n2)c2ccccc21`, the growth is -78.9% (active).

With `O=C(/C=C/c1cccc(OCc2ccccc2)c1)c1nc2ccccc2[nH]1`, the growth is -40.1% (active).

As to `N#Cc1ccc(/C=N/NC(=O)c2[nH]c3ccc(Br)cc3c2-c2ccccc2)o1`, the growth was -13.6% (active).

With `COc1cc(OC)cc(C(=O)Nc2cccc(-c3cn(-c4ccc(S(N)(=O)=O)cc4)nn3)c2)c1`, the growth was 95.4%.

In the case of `CC1=C(C(=O)c2ccccc2)C(c2cccc(Cl)c2Cl)n2c(nc3ccccc32)N1` (stereo not given), the growth is -38.3% (active).

Turning to `CCCCOc1ccc(NC(=O)c2sc3nc(C)ccc3c2N)cc1`, the growth is -48.4% (active).

On to `N/C(=N\N=C\c1ccc([N+](=O)[O-])cc1)c1c(N)nc(=S)[nH]c1-c1ccc(Cl)cc1Cl`, for which the growth was 90.8%.

As to `Cn1cc(-c2cc3nc(-c4cn(C)c5ncccc45)cc(N)n3n2)c2cc(Cl)ccc21`, the growth was -95.5% (active).

In the case of `Cn1cc(-c2nnc(N)nc2-c2c[nH]c3ccc(F)cc23)c2cccnc21`, the growth is 39.1%.

As for `CCOC(=O)c1ccc(Nc2nc(NN)nc(-c3ccc(OC)cc3)c2C#N)cc1`, the growth was 119%.

For the molecule `COc1ccc(/C=C2\C(=O)Nc3ccc(Cl)cc32)cc1OCc1ccccn1`, the growth was 59%.

Take `CCS(=O)(=O)N1CCCC(C(=O)Nc2nc3ccc(NC(=O)c4ccc(F)c(OC)c4F)cc3s2)C1` (stereo not given): the growth was 7.13% (active).

For the molecule `Cc1ccccc1[C@H]1C(C(=O)c2ccc(Cl)cc2)C2(N[C@@H]1c1ccccc1)C(=O)Nc1ccc(Cl)cc12` (stereo not given in full), the growth is -19.1% (active).

On to `Cc1ccc(-n2c(-c3cc4ccccc4nc3Cl)noc2=O)cc1`, for which the growth was 16.2%.

Turning to `O=C(COc1ccc(NC(=O)Nc2ccc(Cl)c(Cl)c2)cc1)N=Nc1c(O)[nH]c2ccccc12`, the growth is -47.7% (active).

As to `Cc1cc(C)n(-c2ccc3nnc(-c4ccccc4)n3n2)n1`, the growth was 97%.

In the case of `COc1cc2oc(-c3cccc(C(=O)Nc4ccc(Cl)cc4)c3)cc(=O)c2c(OCCNC(=O)[C@H](CO)NC(=O)OC(C)(C)C)c1OC`, the growth is -4.81% (active).

In the case of `COc1ccc(C(=O)/C=C/c2cccc(Cl)c2Cl)cc1S(N)(=O)=O`, the growth was -16.4% (active).

In the case of `C#CCOc1cc(N(CC)CC)ccc1C(C(=O)NC(C)(C)C)N(C(=O)C1CCc2cc(F)ccc2O1)c1ccccc1Br` (stereo not given), the growth was 38.2%.

With `O=C(N=Nc1c(O)[nH]c2ccc(Cl)cc12)c1ccc2nc(-c3ccccc3)[nH]c2c1`, the growth was -31.3% (active).

For `N#Cc1c(-c2cccc(O)c2O)cc(-c2ccc3ccccc3c2)[nH]c1=O`, the growth is 58.6%.

As to `Cc1c(C(=O)NNC(=O)c2ccc(Cl)cc2)nnn1-c1ccc(Cl)cc1`, the growth was 89.4%.

Take `COc1c(F)ccc(C(=O)Nc2ccc3nc(NC(=O)C4CCCN(S(=O)(=O)c5ccc(C#N)cc5)C4)sc3c2)c1F` (stereo not given): the growth was 86.2%.

As to `COc1ccc(/C=C/c2nc3ccccc3c(=O)n2CC(=O)Nc2ccc(OC)cc2)cc1`, the growth is 91.1%.

Take `CC(=O)Nc1ccc(-n2cnc3ccc(-c4ccc(O)cc4)cc32)cc1`: the growth is 22%.

As to `COc1cc(-c2cc(-c3cccc(OCC(=O)O)c3)[nH]c(=O)c2C#N)cc(OC)c1OC`, the growth was 96.7%.

For `Cc1ccc(C2CC(c3ccc(S(=O)(=O)NCCNc4nc(Nc5ccc(F)cc5)nc(N(C)C)n4)cc3)=Nc3c(N)nc(N)nc3N2)cc1` (stereo not given), the growth is -12.8% (active).

In the case of `Cc1ccc(NC(=O)CN2CCN(c3ncnc4c3cnn4-c3ccccc3)CC2)cc1`, the growth is 87.1%.

For the molecule `COc1ccc(C(=O)/C=C/c2cccc(Br)c2)cc1S(N)(=O)=O`, the growth is -53.9% (active).

Take `CC(=O)Nc1cccc(Nc2nc(N[C@H]3CCCc4ccccc43)c3ccccc3n2)c1`: the growth was 101%.

Take `CCOC(=O)C1=C(N)N(c2ccccc2)C2=C(C(=O)CC(C)(C)C2)C1c1ccc(Cl)cc1Cl` (stereo not given): the growth was 3.8% (active).

With `CN1CCN(c2ccc(C(=O)/C=C/c3cc(C(F)(F)F)cc(C(F)(F)F)c3)cc2)CC1`, the growth was -69.3% (active).

As to `N#Cc1c(NCc2ccccc2)n[nH]c1Nc1ccccc1`, the growth was 59.8%.

For the molecule `Brc1ccc(-c2n(Cc3ccc4ccccc4c3)c(-c3ccccc3)c(-c3ccccc3)[n+]2Cc2ccc3ccccc3c2)cc1`, the growth is -71.2% (active).

For `O=C(C1=CNC(=S)NC1c1ccc(O)cc1)c1cc2ccccc2oc1=O` (stereo not given), the growth was 99.5%.

`CCN(CC)C(=O)N/C(N)=N/c1nc2ccccc2s1`: the growth is 5.79% (active).

For the molecule `CC1(C)CC[C@]2(C(=O)O)CC[C@]3(C)C(=CCC4[C@@]5(C)C[C@@H](O)[C@@H]6OC(c7ccco7)OC[C@@]6(C)C5CC[C@]43C)C2C1` (stereo not given in full), the growth was 8.23% (active).

Turning to `O=C(O)c1ccc(-c2ccc(/C=N/NC(=O)c3[nH]c4ccc(Br)cc4c3-c3ccccc3)s2)cc1`, the growth is 3.12% (active).

As to `Cc1cnc(C(=O)NNc2nc3cc(F)ccc3n3c(C(=O)N4CC5CC(C4)N5)ccc23)cn1`, the growth is 13.8%.

Consider `COc1ccc2oc(=O)c(C3(C)NC(=O)c4c(/C=C/C(=O)OC(C)(C)C)cccc4N3)cc2c1` (stereo not given), for which the growth is 31.7%.

The record behind these values is PubChem BioAssay (NCI).
